Consider 16 compounds from PubChem BioAssay.

Assay [1] is described as follows: lowers stimulated NF-kB luciferase signal in Jurkat – cell-based, luminescence, single concentration, T-cell NF-kB inhibitor project, confirmation (AID 435020).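 Note: plate controls were PMA/ionomycin stimulated DMSO wells for no effect and unstimulated DMSO wells for full effect.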 The following applies: PMA/ionomycin-induced, 16 h, at 4 µM, stronger effect = higher value.
For assay [2], the target named is Tumor necrosis factor receptor superfamily member 10B (Homo sapiens) (UniProt O14763). Description: viability loss of caspase-8 NB7 cells with TRAIL – with/without TRAIL, luminescence panel, confirmation (AID 651596; in the data active = activity above about 50%). The note with it: NB7 neuroblastoma + caspase-8, TRAIL sensitization, NB7 Caspase-8, with TRAIL, mean of runs, at 10 µM, stronger effect = higher value.
Chain of Tumor necrosis factor receptor superfamily member 10B (Homo sapiens) (O14763 whole entry, looked up): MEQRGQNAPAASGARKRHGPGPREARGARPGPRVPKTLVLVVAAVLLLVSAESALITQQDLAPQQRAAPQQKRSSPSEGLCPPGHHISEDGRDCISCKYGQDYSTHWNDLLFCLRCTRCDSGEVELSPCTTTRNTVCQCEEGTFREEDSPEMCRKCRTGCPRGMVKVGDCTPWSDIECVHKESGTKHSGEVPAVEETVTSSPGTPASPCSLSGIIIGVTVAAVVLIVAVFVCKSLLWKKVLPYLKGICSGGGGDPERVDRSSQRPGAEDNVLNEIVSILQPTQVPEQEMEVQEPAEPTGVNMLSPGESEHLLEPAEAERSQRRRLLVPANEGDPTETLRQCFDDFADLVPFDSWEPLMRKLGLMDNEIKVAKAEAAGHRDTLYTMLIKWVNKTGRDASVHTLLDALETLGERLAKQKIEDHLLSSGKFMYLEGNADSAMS
Assay in assay [3]: as above
The following applies: NB7 neuroblastoma + caspase-8, without TRAIL, NB7 Caspase-8, without TRAIL, mean of runs, at 10 µM.

Assay [4] in a line: Brca1-Bard1 BiLC signal decrease – luminescence, single concentration, counter-screen for Mdm2/MdmX interaction inhibitor project, confirmation (AID 504668; call rule not given here). The note with it: Brca1/Bard1 bimolecular luciferase complementation counterscreen, at 8 µM, stronger effect = higher value. (In general: Counterscreens check selectivity or assay interference.)
Assay [5] has as its target COP9 signalosome complex subunit 5 (Homo sapiens) (UniProt Q92905). Description: blockers of CSN-driven cullin deneddylation – biochemical, fluorescence polarization, single concentration, SCF-Nedd8OG substrate, confirmation (AID 720654; in the data active = inhibition above about 50%;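 note: 0% = DMSO with enzyme and 100% = no enzyme wells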). The following applies: Csn5 deneddylation of SCF-Nedd8OG, 90 min, at 16.6 µM, stronger effect = higher value. On the technique in general: In fluorescence polarisation assays a small probe gives low polarisation when free and higher when bound to something large.

Assay [6] concerns the target 72 kDa type IV collagenase (Homo sapiens) (UniProt P08253). Kind of assay: human MMP-2 inhibitors, single-point check – biochemical, fluorescence, single concentration, counter-screen for CSN deneddylation inhibitor project, confirmation (AID 720655;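 active = corrected plate-normalized z-score of 5 or more, or -5 or less, or inhibition of 15% or more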;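 note: plate controls were DMSO wells with enzyme for no effect and buffer wells lacking MMP-2 for full effect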). The following applies: recombinant MMP-2, FRET substrate fluorescence, 60 min; at 16.6 µM.
In another assay the target is Prothrombin (Bos taurus) (UniProt P00735). Kind of assay: thrombin cleavage blockers, FP readout – biochemical, fluorescence polarization, single concentration, counter-screen for CSN deneddylation inhibitor project, confirmation (AID 720656;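 active = inhibition at or above a set limit, with a fluorescence interference ratio between 0.5 and a set maximum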). The note with it: bovine thrombin cleavage of Ub4-pepOG, at 16.6 µM, stronger effect = higher value.
Chain of Prothrombin (Bos taurus) (P00735 whole entry, looked up): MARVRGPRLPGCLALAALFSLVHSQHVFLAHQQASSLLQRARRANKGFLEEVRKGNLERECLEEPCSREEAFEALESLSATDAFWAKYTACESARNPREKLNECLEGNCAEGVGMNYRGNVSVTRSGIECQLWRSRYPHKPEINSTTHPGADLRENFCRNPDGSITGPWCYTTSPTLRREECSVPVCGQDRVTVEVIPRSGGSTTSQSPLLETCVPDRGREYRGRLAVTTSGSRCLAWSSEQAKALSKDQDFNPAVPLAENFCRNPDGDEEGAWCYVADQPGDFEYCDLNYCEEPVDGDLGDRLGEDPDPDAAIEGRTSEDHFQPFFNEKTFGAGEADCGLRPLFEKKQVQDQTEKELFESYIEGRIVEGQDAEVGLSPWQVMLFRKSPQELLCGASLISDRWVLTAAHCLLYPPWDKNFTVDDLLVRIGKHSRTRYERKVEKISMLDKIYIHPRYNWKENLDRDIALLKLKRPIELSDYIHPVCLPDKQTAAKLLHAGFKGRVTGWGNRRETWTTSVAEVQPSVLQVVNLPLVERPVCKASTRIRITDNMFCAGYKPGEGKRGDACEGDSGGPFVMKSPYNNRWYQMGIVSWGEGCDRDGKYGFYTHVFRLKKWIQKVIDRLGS
Assay [7] in a line: PERK-eIF2a-CHOP pathway stimulators, retested – cell-based, CHO-CHOP luciferase reporter, single concentration, confirmation (AID 463112; in the data active = activation above about 33%;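 note: 0% = DMSO wells and 100% = tunicamycin 10 µg/mL wells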). The following applies: CHO-CHOP cells, CHOP-luciferase reporter luminescence; at 10 µM; stronger effect = higher value; percent of tunicamycin response, DMSO as zero. In general terms: Reporter assays use an easily measured gene product as a stand-in for the process of interest.

Assay [8] concerns the target Protein Mdm4 (Homo sapiens) + E3 ubiquitin-protein ligase Mdm2 (Homo sapiens) (UniProt O15151+Q00987). Kind of assay: human Mdm2/MdmX binding disruption – cell-based, luminescence, single concentration, set 2, confirmation (AID 504601;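 active = mean inhibition of the luminescence signal across two replicates at or above 26 percent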). The note with it: SaOS-2 split-luciferase Mdm2/MdmX complementation, at 8 µM, stronger effect = higher value.
Assay [9] is described as follows: apoptosome-driven caspase-3 activation blockers – biochemical, fluorescence, DEVD-Rh110, 20 µM, confirmation (AID 504614;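 active = mean inhibition of at least 40% at 20 µM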;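 note: plate controls were DMSO wells for no effect and DEVD-CHO caspase inhibitor control wells for full effect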). The following applies: reconstituted apoptosome, caspase-3 DEVD-Rh110 fluorescence; at 20 µM; stronger effect = higher value.
Assay [10] can be described thus: detection-step artefacts after completed caspase reaction – biochemical, fluorescence, Rh110, 20 µM, artefact control for Apaf-1 inhibitor project, confirmation (AID 504615;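 active = signal rise of 40% or more at 20 µM, treated as a fluorescence artifact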). The following applies: quenched caspase reaction, at 20 µM, stronger effect = higher value.
The target of assay [11] is Sentrin-specific protease 8 (Homo sapiens) (UniProt Q96LD8). Kind of assay: human SENP8 peptidase blockers, hit retest – biochemical, luminescence, single concentration, confirmation (AID 488912;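 active = mean inhibition across replicates above about 50%, limit read from the data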). The following applies: Recombinant SENP8, Z-RLRGG-aminoluciferin luminescence, 60 min; at 12.5 µM; stronger effect = higher value.
Chain of Sentrin-specific protease 8 (Homo sapiens) (Q96LD8 whole entry, looked up, the tested form may be a part): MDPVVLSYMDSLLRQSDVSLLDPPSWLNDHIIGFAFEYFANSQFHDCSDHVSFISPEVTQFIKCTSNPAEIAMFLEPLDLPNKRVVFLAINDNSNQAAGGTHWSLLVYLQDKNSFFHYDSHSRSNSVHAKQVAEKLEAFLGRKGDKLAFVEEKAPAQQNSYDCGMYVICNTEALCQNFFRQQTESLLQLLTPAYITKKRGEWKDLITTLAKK
Assay [12] addresses Sentrin-specific protease 6 (Homo sapiens) (UniProt Q9GZR1). Kind of assay: inhibition of human SENP6 catalytic domain – biochemical, luminescence, single concentration, confirmation (AID 488915;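 active = mean inhibition above about 50% in the one-dose retest, limit read from the data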). The note with it: recombinant SENP6, Z-RLRGG-aminoluciferin luminescence; at 12.5 µM; stronger effect = higher value.
For assay [13], the target named is Sentrin-specific protease 7 (Homo sapiens) (UniProt Q9BQF6). Kind of assay: human SENP7 peptidase blockers, hit retest – biochemical, luminescence, single concentration, confirmation (AID 488917;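 active = mean inhibition above about 50% in the one-dose retest, limit read from the data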). The note with it: recombinant SENP7, Z-RLRGG-aminoluciferin luminescence, 40 min; at 12.5 µM; stronger effect = higher value.
Chain of Sentrin-specific protease 7 (Homo sapiens) (Q9BQF6 706-1050 limits assumed): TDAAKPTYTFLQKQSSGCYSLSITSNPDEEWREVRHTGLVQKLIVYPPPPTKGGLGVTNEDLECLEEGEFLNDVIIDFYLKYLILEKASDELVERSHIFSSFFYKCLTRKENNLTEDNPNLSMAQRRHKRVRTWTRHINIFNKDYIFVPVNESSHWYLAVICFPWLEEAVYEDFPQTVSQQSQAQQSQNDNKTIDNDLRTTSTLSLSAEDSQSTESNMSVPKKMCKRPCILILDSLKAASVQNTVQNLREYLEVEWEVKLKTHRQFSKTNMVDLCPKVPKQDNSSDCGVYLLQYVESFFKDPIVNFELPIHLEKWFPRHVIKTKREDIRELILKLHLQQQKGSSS
In a further assay the target is Caspase-3 (Homo sapiens) (UniProt P42574). Description: human caspase-3 activity blockade, out-of-family – biochemical, single concentration, selectivity assay for SENP inhibitor project, confirmation (AID 488918;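 active = mean inhibition above about 50%, limit read from the data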;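 note: plate controls were enzyme with DMSO for no effect and wells without caspase-3 for full effect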). The following applies: purified caspase-3, Z-DEVD-aminoluciferin luminescence, 60 min; at 12.5 µM; stronger effect = higher value.
Chain of Caspase-3 (Homo sapiens) (P42574 28-227 limits assumed): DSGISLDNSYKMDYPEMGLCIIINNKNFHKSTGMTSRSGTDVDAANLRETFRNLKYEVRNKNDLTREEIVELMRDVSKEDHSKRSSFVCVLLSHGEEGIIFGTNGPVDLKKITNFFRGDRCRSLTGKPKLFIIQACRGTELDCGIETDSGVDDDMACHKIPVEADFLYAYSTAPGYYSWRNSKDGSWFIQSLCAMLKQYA
A short description of assay [14]: Ultra-Glo luciferase signal interference – biochemical, single concentration, SENP8 reaction pre-completed, artefact control for SENP inhibitor project, confirmation (AID 488919;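 active = mean inhibition above about 50% when retested at one dose, limit read from the data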;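 note: plate controls were DMSO wells with completed reaction for no effect and substrate without enzyme for full effect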). The following applies: Pre-incubated SENP8/Z-RLRGG-aminoluciferin, luciferase luminescence interference; at 12.5 µM; stronger effect = higher value.
The target of assay [15] is Carboxy-terminal domain RNA polymerase II polypeptide A small phosphatase 1 (Homo sapiens) (UniProt Q9GZU7). Description: SCP1 melting temperature change from compounds – biophysical, differential scanning fluorimetry, orthogonal assay for Scp-1 inhibitor project, confirmation (AID 540329;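 active = substances whose mean melting-temperature shift, as a percentage of the reference inhibitor's shift, reaches about 5.3%, limit read from the data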;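 note: 0% = Tm of DMSO wells and 100% = Tm with sodium orthovanadate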). The following applies: Recombinant SCP1, Sypro Orange thermal shift Tm; at 40 µM; stronger effect = higher value.
Chain of Carboxy-terminal domain RNA polymerase II polypeptide A small phosphatase 1 (Homo sapiens) (Q9GZU7 76-261 limits assumed): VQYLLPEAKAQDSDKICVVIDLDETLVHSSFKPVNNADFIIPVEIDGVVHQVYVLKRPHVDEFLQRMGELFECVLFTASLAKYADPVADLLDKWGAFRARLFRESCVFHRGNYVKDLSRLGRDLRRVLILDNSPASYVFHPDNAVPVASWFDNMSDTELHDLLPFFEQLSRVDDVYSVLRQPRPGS

Assay [16] is described as follows: inhibition of PEG-3 promoter luciferase signal – cell-based, HeLa, luciferase reporter, single concentration, confirmation (AID 602417;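 active = at 20 µM dose, 40% or more inhibition averaged across four replicates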). The note with it: HeLa PEG-Prom luciferase reporter, luminescence, overnight; at 20 µM; stronger effect = higher value.
Assay [17] can be described thus: HIF-2a driven luciferase blockers, single dose – luminescence, 786-0 RCC cells, confirmation (AID 651580;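 active = mean inhibition across four replicates of at least 40 percent at the single tested concentration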). The note with it: HIF-2a luciferase reporter luminescence, overnight, at 18.8 µM, stronger effect = higher value.
Assay [18] in a line: HIF-1a luciferase reporter signal reduction – MiaPaCa-2 cells, single concentration, counter-screen for HIF-2a inhibitor project, confirmation (AID 651589;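 active = mean inhibition of the reporter signal across four replicates at the single tested dose of 50% or more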). The note with it: MiaPaCa-2 HIF-1a luciferase reporter, desferoxamine, overnight; at 18.8 µM; stronger effect = higher value.
A short description of assay [19]: NF-kB reporter suppression in CF airway cells – cell-based, GFP fluorescence, single concentration, confirmation (AID 602472; in the data active = inhibition above about 40%;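 note: stimulus PAF is a Pseudomonas aeruginosa filtrate and not platelet activating factor; plate controls were DMSO wells with stimulus for no effect and unstimulated DMSO wells for full effect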). The note with it: KKLEB CF airway cells, PAF-induced NF-kB-GFP fluorescence, overnight; at 5 µM; stronger effect = higher value.
Assay [20] in a line: NFkB reporter suppression in cystic fibrosis bronchial cells – cell-based, uHTS hits, panel, cytotoxicity readout, dose response (AID 624344). The following applies: CF bronchial epithelial cells, PAF-induced NFkB reporter inhibition, with PAF, run 1; at 79 µM (top of the series) unless noted.
Assay in assay [21]: as above
The note with it: CF bronchial epithelial cells, PAF-induced NFkB reporter inhibition, with PAF, run 2; at 79 µM (top of the series) unless noted.

The list shows a part of the results. Activity calls are given as the source filed them.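 Rule for the calls, unless noted: active = inhibition reaching about 45% at 4 µM in either replicate (limit read from the data); inactive = the rest.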

Chain of 72 kDa type IV collagenase (Homo sapiens) (P08253 whole entry, looked up): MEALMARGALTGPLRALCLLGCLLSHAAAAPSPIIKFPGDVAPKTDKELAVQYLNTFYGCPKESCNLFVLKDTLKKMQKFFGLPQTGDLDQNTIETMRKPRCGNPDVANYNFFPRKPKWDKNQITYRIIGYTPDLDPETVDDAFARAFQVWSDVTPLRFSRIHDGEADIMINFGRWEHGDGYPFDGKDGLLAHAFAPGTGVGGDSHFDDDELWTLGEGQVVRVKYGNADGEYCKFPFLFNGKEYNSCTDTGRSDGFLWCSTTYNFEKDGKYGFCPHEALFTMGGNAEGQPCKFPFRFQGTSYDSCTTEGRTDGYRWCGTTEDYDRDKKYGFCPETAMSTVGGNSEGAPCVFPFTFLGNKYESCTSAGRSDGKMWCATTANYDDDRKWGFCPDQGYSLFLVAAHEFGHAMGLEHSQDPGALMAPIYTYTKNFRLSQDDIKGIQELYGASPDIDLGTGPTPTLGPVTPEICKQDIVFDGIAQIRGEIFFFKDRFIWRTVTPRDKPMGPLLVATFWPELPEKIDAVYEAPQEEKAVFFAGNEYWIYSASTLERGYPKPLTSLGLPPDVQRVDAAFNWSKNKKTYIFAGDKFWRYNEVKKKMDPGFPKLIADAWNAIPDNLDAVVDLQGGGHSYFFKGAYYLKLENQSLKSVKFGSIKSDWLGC
Chain of Sentrin-specific protease 6 (Homo sapiens) (Q9GZR1 628-1112 limits assumed): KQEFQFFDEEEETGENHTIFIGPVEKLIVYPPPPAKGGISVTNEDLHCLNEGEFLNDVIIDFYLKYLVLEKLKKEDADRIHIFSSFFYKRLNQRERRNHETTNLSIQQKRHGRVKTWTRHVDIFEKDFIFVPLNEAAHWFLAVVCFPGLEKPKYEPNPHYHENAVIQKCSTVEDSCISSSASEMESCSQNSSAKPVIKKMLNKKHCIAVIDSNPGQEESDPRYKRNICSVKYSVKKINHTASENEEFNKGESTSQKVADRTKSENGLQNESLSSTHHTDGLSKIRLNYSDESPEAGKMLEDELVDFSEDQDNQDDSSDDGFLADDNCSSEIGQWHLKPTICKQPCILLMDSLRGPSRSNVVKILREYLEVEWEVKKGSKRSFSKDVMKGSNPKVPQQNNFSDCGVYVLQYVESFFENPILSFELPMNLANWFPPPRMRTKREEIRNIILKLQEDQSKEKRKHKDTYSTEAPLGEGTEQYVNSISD
Chain of COP9 signalosome complex subunit 5 (Homo sapiens) (Q92905 whole entry, looked up, one chain of several): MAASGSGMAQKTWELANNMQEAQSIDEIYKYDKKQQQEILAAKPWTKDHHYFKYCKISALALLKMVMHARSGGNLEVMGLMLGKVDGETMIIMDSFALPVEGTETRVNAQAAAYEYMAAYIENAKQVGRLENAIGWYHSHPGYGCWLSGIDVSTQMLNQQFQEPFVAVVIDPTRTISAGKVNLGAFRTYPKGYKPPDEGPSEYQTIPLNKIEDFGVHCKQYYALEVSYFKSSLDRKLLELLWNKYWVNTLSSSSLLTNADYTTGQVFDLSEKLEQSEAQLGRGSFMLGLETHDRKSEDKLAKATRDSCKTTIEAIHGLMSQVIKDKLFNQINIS
Chain of Protein Mdm4 (Homo sapiens) + E3 ubiquitin-protein ligase Mdm2 (Homo sapiens) (O15151 whole entry, looked up): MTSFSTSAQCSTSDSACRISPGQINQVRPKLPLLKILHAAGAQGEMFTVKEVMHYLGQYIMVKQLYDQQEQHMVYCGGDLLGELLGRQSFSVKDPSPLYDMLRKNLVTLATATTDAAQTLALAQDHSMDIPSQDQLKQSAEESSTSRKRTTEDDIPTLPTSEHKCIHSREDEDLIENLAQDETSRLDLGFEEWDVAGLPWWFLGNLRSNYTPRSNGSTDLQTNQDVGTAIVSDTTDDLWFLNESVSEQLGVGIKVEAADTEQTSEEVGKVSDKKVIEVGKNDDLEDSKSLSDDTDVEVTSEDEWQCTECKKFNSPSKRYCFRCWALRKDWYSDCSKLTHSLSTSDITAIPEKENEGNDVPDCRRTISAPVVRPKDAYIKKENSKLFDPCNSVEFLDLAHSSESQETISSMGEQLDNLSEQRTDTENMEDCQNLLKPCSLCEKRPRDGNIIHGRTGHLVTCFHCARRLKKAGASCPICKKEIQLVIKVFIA
Chain of Protein Mdm4 (Homo sapiens) + E3 ubiquitin-protein ligase Mdm2 (Homo sapiens) (Q00987 whole entry, looked up): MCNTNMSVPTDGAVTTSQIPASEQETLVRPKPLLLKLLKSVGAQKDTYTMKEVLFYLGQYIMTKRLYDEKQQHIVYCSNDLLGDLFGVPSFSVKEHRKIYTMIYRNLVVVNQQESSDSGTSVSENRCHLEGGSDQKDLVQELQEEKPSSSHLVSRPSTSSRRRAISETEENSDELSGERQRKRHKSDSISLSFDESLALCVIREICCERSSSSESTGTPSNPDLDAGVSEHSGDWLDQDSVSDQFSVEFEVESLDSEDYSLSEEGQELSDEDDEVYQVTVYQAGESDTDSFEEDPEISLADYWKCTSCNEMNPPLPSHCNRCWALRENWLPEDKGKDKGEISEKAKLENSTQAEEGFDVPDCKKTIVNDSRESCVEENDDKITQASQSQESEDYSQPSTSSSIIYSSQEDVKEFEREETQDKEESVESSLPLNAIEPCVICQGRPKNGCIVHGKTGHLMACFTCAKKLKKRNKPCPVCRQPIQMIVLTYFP

By inhibition is commonly meant the relative decrease from the control value, in per cent. As for `NC(=O)c1c(NC(=O)c2ccccc2)sc2c1CCCC2`, the inhibition in [1] was -110% (inactive). The figures for the activity in assay [2] and in assay [3] were 51.6% and 58%, respectively.

Turning to `COc1cccc(/C=N/NC(=O)c2[nH]nc3c2CCc2ccccc2-3)c1O`, the inhibition is 39.9% (inactive) in assay [1]; 27% (active) in assay [4]; 20.6% (inactive) in assay [5]; 34.7% (active) in assay [6]; 30.2% (active) with Prothrombin (Bos taurus).

Consider `COc1ccc(OC)c(Nc2nc(-c3ccc(O)c(O)c3)cs2)c1`, for which, in [7], the activation is 187% (active).

`CCc1nn(-c2cc(Oc3cccc4ccccc34)nc(-c3ccccc3)n2)c(N)c1C#N`: the activation in assay [7] was 40.1% (active).

Take `Cc1cccc(Nc2nc3c(S(=O)(=O)c4ccccc4)nnn3c3ccccc23)c1C`: the activation in assay [7] is 128% (active).

In the case of `NC(N)=N/N=C/c1ccc(OCc2ccc(Cl)cc2Cl)cc1`, the results for the inhibition in [1], in assay [8] and in assay [9] were -12.9% (inactive), 102% (active) and 35.8% (inactive), respectively. Also, the activation (fluorescence interference) in [10] is -0.23% (inactive). Also, the figures for the activity in [2] and in assay [3] were 58.8% and 95.5%, respectively.

Take `CC(=O)/C(=N\Nc1ccc(Cl)cc1Cl)Sc1cccc2cccnc12`: in assay [7], the activation was 184% (active).

For `Cc1ccc(O)c(NC(=O)c2cc(-c3ccco3)on2)c1`, the inhibition in [1] was 52.2% (active); in [11] it was 30.6% (inactive); in assay [12], 36.5% (inactive); in assay [13] it was 81.1% (active); with Caspase-3 (Homo sapiens) it was 44.4% (inactive); in [14], 14.4% (inactive).

Consider `O=C(N/N=C\c1cc2c(cc1Cl)OCO2)c1ccc(Br)s1`, for which, in [7], the activation was 50.2% (active).

As for `Cn1ccc(=Nc2ccc(NC(=O)c3ccc(N=c4ccn(C)c5ccc([N+](=O)[O-])cc45)cc3)cc2)cc1`, the values for the inhibition (in [1]; in assay [6]; in the assay with Prothrombin (Bos taurus)) were -15.3% (inactive), 61.8% (active) and -10.3% (inactive), respectively.

Take `CC1(C)CC(N2CCN(C(c3ccccc3)c3ccccc3)CC2)=CC(=[N+]2CCCCC2)C1`: the inhibition in assay [1] was 69.6% (active). Moreover, the activity in assay [2] was determined as 74.7%; in [3], 56.2%.

On to `Cc1cc(C(=O)OCC(=O)NCc2ccco2)c(C)n1-c1ccccc1`, for which the inhibition in [1] was 6.4% (inactive). Also, in [15], the thermal shift relative to vanadate control was -3.06% (inactive).

For the compound `COC(=O)Cc1[nH]n(-c2nc3ccccc3s2)c(=O)c1C(C)=Nc1ccc(OC)cc1`, the inhibition was 79.2% (active) in assay [1]; 26.2% (active) in [4]; 86.3% (active) in [16]; 82.3% (active) in assay [17]; 92.7% (active) in assay [18]. In addition, the activity is 47% in assay [2] and 40.9% in assay [3].

In the case of `CC[n+]1cc(C)ccc1/C=C/c1ccc(N(C)C)cc1`, the inhibition in [1] is 46% (inactive); in assay [5], 56.8% (active); in [6], -78.8% (active); with Prothrombin (Bos taurus) it was 63.1% (active).

As for `O=C(Nc1nc2ccccc2s1)c1ccc2c(c1)OCO2`, the inhibition in [1] is -106% (inactive); in assay [11], 66% (active); in assay [12], 95.1% (active); in assay [13], 97.4% (active); with Caspase-3 (Homo sapiens) it was 84.8% (active); in [14], 18.6% (inactive). The results for the activity in assay [2] and in assay [3] were 78.8% and 76.8%, respectively.

Regarding `COc1ccc(C2=Nn3c(nnc3-c3ccccc3OC)SC2)cc1OC1CCCC1`, the inhibition in assay [1] was 58% (active); in assay [19] it was 98.4% (active); in assay [20] it was 98.7%; in [21], 118% [at 39.5 µM].
